Data on 16 compounds can be found in PubChem BioAssay (NCATS).

The structures appear in SMILES notation. Records with an inconclusive call do not appear. Calls of active or inactive are those of the source.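 How the source made its calls: active means compounds whose dose-response curve shows a full or clear partial loss of cell viability, called from curve shape rather than a numeric limit; inconclusive means weak partial curves or an effect only at the top dose; inactive means no dose-dependent loss of viability.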
Potency means the concentration at half of the fitted maximal effect.

The assay in a line: Cell Viability - Hek293 (AID 427).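 Further: cells exposed to compound for 40 hours at 37 °C before reading.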 The following applies: qHTS. The source says:
NIH Chemical Genomics Center [NCGC]
NIH Molecular Libraries Screening Centers Network [MLSCN]
National Institutes of Environmental Health Sciences [NIEHS]
National Toxicology Program [NTP]
We have developed a 1536-well cell-based assay for quantitative high throughput screening (qHTS) against a number of cell lines to determine in vitro cytotoxicity of small molecules. This particular assay uses the Hek 293 cell line which is derived from human embryonic kidney cells (transformed with adenovirus).
NCGC Assay Protocol Summary:
The CellTiter-Glo luminescent cell viability assay (Promega) is a homogeneous method to measure the number of viable cells in culture. The end point readout of this assay is based on quantitation of intracellular ATP, an indicator of metabolic activity, using the luciferase reaction. Luciferase catalyzes the oxidation of beetle Luciferin to oxyluciferin and light in the presence of ATP. The luminescent signal is proportional to amount of ATP present.
Using the CellTiter-Glo luminescent cell viability assay, the amount of cellular ATP was measured in the Hek293 cell line with complete culture medium following compound treatment for 40 hours. The assay was performed in opaque white Kalypsys 1536-well plates. In the screen, tamoxifen and doxorubicin were used as positive controls. Library compounds were measured for their ability to cause acute toxicity in the cell line, as reflected by a decrease in intracellular ATP levels, in a concentration-dependent manner. Data were normalized to the controls for basal activity (DMSO only) and 100% inhibition (100 uM tamoxifen). AC50 values were determined from concentration-response data modeled with the standard Hill equation.
qHTS protocol fo CellTiter Glo Hek 293 cellular assay
[Step] [Parameter] [Value] [Description]
2. Time; 5 hr; 37 °C incubation
4. Controls; 23 nL; Tamoxifen 0.34 uM to 100 uM & Doxorubicin 0.02 nM to 100 uM
5. Time; 40 hr; 37 °C incubation
6. Reagent; 5 uL; CellTiter Glo reagent
7. Time; 20 min; Room Temperature
8. Detection; Luminescence; Viewlux plate reader
Keywords: cell viability, cytotoxicity, Hek293 cell line, luminescence, NTPHTS, NTPHTS_NCGC, NIEHS, EPA, DSSTox, MLSMR, MLSCN, NIH Roadmap, qHTS, NCGC
As to `O=P1(N(CCCl)CCCl)NCCCO1` (stereo unspecified), the Potency is > 92 µM (inactive).

For the compound `CCOC(=O)CC(SP(=S)(OC)OC)C(=O)OCC` (stereo unspecified), the Potency was > 92 µM (inactive).

Take `NCCc1ccc(O)cc1`: the Potency was > 92 µM (inactive).

As to `O=C(O)CCCc1ccc(N(CCCl)CCCl)cc1`, the Potency was 18.6 µM (active).

Take `COc1cc(OC)c(OC)cc1C=O`: the Potency was > 92 µM (inactive).

Regarding `COP(=S)(OC)Oc1ccc(SC)c(C)c1`, the Potency is > 92 µM (inactive).

With `COC(=O)C(c1ccccc1)C1CCCCN1` (stereo unspecified), the Potency is > 92 µM (inactive).

In the case of `C[C@]12CCC(=O)C=C1CC[C@@H]1[C@@H]2CC[C@]2(C)C(=O)CC[C@@H]12`, the Potency was 36.7 µM (active).

For the compound `CCCC(C)(COC(N)=O)COC(N)=O`, the Potency is > 92 µM (inactive).

In the case of `CC(C)c1cccc(C(C)C)c1O`, the Potency was > 92 µM (inactive).

With `Nc1ccccc1`, the Potency was > 92 µM (inactive).

For the compound `Nc1ccccc1C(=O)O`, the Potency was > 92 µM (inactive).

With `CCC(C)(C)c1ccc(O)cc1`, the Potency was > 92 µM (inactive).

Consider `CC(C)NC(C)C`, for which the Potency was > 92 µM (inactive).

For `C[C@]1(O)CC[C@H]2[C@@H]3CCC4=CC(=O)CC[C@]4(C)[C@@]3(F)[C@@H](O)C[C@@]21C`, the Potency was > 92 µM (inactive).

In the case of `Oc1ccc(Cl)cc1`, the Potency was > 92 µM (inactive).
